These compounds were tested on A549-CANX-COX4 (assay: lowest phenotypically active concentration; higher = less potent). Conditions: treatment time: 24 h.
Method in brief: (§1)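 Each of fifteen gene-edited A549, HepG2 and WPMY1 reporter lines, marked with BFP for segmentation and GFP and RFP/FusionRed, was treated in four wells at 0.3, 1, 3 or 9 µM for 24 h prior to live imaging. Normalisation of per-well live-cell features used solvent control wells. Deviation needed ≥3 of 4 wells beyond the 95th percentile of control Euclidean distances, and reproducibility needed a median replicate Pearson correlation above the 95th percentile of non-replicates. Both were required for phenotypic activity.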

Lowest phenotypically active concentration, 3 µM:
O=c1[nH]cc(F)c(=O)[nH]1 [5-Fluorouracil], CCN1CCN(C(c2cccnc2)c2cc(Cl)c3cccnc3c2O)CC1 (stereo not given), Oc1ccc(Nc2nc(-c3ccc(Cl)cc3)cs2)cc1, Cc1nc(NC(=O)N2CCC[C@H]2C(N)=O)sc1-c1ccnc(C(C)(C)C(F)(F)F)c1 [alpelisib], COc1cc2c(NC3CCN(C(C)C)CC3)nc(C3CCCCC3)nc2cc1OCCCN1CCCC1

Lowest phenotypically active concentration, 1 µM:
Nc1cc(C(F)(F)F)c(-c2cc(N3CCOCC3)nc(N3CCOCC3)n2)cn1 [buparlisib], COc1cc([C@@H]2c3cc4c(cc3[C@@H](O[C@@H]3O[C@@H]5CO[C@@H](C)O[C@H]5[C@H](O)[C@H]3O)[C@H]3COC(=O)[C@H]23)OCO4)cc(OC)c1O [etoposide], COc1cc2ncn(-c3cc(OCc4ccccc4C(F)(F)F)c(C(N)=O)s3)c2cc1OC

Lowest phenotypically active concentration, 9 µM:
CCOc1cc(N2CCC(O)CC2)ccc1Nc1ncc2c(n1)N(C)c1ccccc1C(=O)N2C

Lowest phenotypically active concentration, ≤ 0.3 µM:
CC[C@H](C)[C@H](NC(=O)OCc1ccccc1)C(=O)N[C@@H](CCC(=O)OC(C)(C)C)C(=O)N[C@@H](C)C(=O)N[C@H](C=O)CC(C)C, Cc1c2oc3c(C)ccc(C(=O)NC4C(=O)NC(C(C)C)C(=O)N5CCCC5C(=O)N(C)CC(=O)N(C)C(C(C)C)C(=O)OC4C)c3nc-2c(C(=O)NC2C(=O)NC(C(C)C)C(=O)N3CCCC3C(=O)N(C)CC(=O)N(C)C(C(C)C)C(=O)OC2C)c(N)c1=O (stereo not given) [Actinomycin D], N#Cc1c(NC(=O)c2cccc3ccccc23)sc2c1CCCC2, CN1C/C(=C/c2ccc(B(O)O)cc2)C(=O)/C(=C/c2ccc(B(O)O)cc2)C1, Nc1ccn([C@@H]2O[C@H](CO)[C@@H](O)C2(F)F)c(=O)n1 [gemcitabine]

These compounds were tested on A549-TP53BP1-CLTA in the same assay as above. Conditions: treatment time: 24 h.
Method in brief: as §1

Lowest phenotypically active concentration, 9 µM:
O=c1[nH]cc(F)c(=O)[nH]1 [5-Fluorouracil], CCOc1cc(N2CCC(O)CC2)ccc1Nc1ncc2c(n1)N(C)c1ccccc1C(=O)N2C, Oc1ccc(Nc2nc(-c3ccc(Cl)cc3)cs2)cc1, Cc1nc(NC(=O)N2CCC[C@H]2C(N)=O)sc1-c1ccnc(C(C)(C)C(F)(F)F)c1 [alpelisib], CCN(CC)CCCC(C)Nc1ccnc2cc(Cl)ccc12 (stereo not given) [chloroquine], CCN1CCN(c2cc(-c3ccc(F)cc3)c3c(n2)CCCCCC3)CC1 [blonanserin], Cc1nc(NC(=O)N2CCC[C@H]2C(N)=O)sc1-c1csc(C(C)(C)C)n1

Lowest phenotypically active concentration, 1 µM:
Nc1cc(C(F)(F)F)c(-c2cc(N3CCOCC3)nc(N3CCOCC3)n2)cn1 [buparlisib], COc1cc2ncn(-c3cc(OCc4ccccc4C(F)(F)F)c(C(N)=O)s3)c2cc1OC

Lowest phenotypically active concentration, 3 µM:
CCN1CCN(C(c2cccnc2)c2cc(Cl)c3cccnc3c2O)CC1 (stereo not given), CC(C)CCN1c2nc(Nc3cc(F)c(O)c(F)c3)ncc2N(C)C(=O)C1C (stereo not given), COc1cc2c(NC3CCN(C(C)C)CC3)nc(C3CCCCC3)nc2cc1OCCCN1CCCC1

Lowest phenotypically active concentration, ≤ 0.3 µM:
CC[C@H](C)[C@H](NC(=O)OCc1ccccc1)C(=O)N[C@@H](CCC(=O)OC(C)(C)C)C(=O)N[C@@H](C)C(=O)N[C@H](C=O)CC(C)C, Cc1c2oc3c(C)ccc(C(=O)NC4C(=O)NC(C(C)C)C(=O)N5CCCC5C(=O)N(C)CC(=O)N(C)C(C(C)C)C(=O)OC4C)c3nc-2c(C(=O)NC2C(=O)NC(C(C)C)C(=O)N3CCCC3C(=O)N(C)CC(=O)N(C)C(C(C)C)C(=O)OC2C)c(N)c1=O (stereo not given) [Actinomycin D], N#Cc1c(NC(=O)c2cccc3ccccc23)sc2c1CCCC2, CN1C/C(=C/c2ccc(B(O)O)cc2)C(=O)/C(=C/c2ccc(B(O)O)cc2)C1, Nc1ccn([C@@H]2O[C@H](CO)[C@@H](O)C2(F)F)c(=O)n1 [gemcitabine], COc1cc([C@@H]2c3cc4c(cc3[C@@H](O[C@@H]3O[C@@H]5CO[C@@H](C)O[C@H]5[C@H](O)[C@H]3O)[C@H]3COC(=O)[C@H]23)OCO4)cc(OC)c1O [etoposide]

Each compound was assayed on HepG2-ACTB-RAB5A in the same assay as above. Conditions: treatment time: 24 h.
Method in brief: as §1

Lowest phenotypically active concentration, 1 µM:
Cc1nc(NC(=O)N2CCC[C@H]2C(N)=O)sc1-c1ccnc(C(C)(C)C(F)(F)F)c1 [alpelisib], Nc1cc(C(F)(F)F)c(-c2cc(N3CCOCC3)nc(N3CCOCC3)n2)cn1 [buparlisib], COc1cc([C@@H]2c3cc4c(cc3[C@@H](O[C@@H]3O[C@@H]5CO[C@@H](C)O[C@H]5[C@H](O)[C@H]3O)[C@H]3COC(=O)[C@H]23)OCO4)cc(OC)c1O [etoposide], COc1cc2c(NC3CCN(C(C)C)CC3)nc(C3CCCCC3)nc2cc1OCCCN1CCCC1

Lowest phenotypically active concentration, 3 µM:
O=c1[nH]cc(F)c(=O)[nH]1 [5-Fluorouracil], CCOc1cc(N2CCC(O)CC2)ccc1Nc1ncc2c(n1)N(C)c1ccccc1C(=O)N2C, CCN(CC)CCCC(C)Nc1ccnc2cc(Cl)ccc12 (stereo not given) [chloroquine], O=c1cc(-c2cccc3c2Sc2ccccc2S3)oc(N2CCOCC2)c1, CC(C)CCN1c2nc(Nc3cc(F)c(O)c(F)c3)ncc2N(C)C(=O)C1C (stereo not given), Cc1nc(NC(=O)N2CCC[C@H]2C(N)=O)sc1-c1csc(C(C)(C)C)n1

Lowest phenotypically active concentration, ≤ 0.3 µM:
CC[C@H](C)[C@H](NC(=O)OCc1ccccc1)C(=O)N[C@@H](CCC(=O)OC(C)(C)C)C(=O)N[C@@H](C)C(=O)N[C@H](C=O)CC(C)C, Cc1c2oc3c(C)ccc(C(=O)NC4C(=O)NC(C(C)C)C(=O)N5CCCC5C(=O)N(C)CC(=O)N(C)C(C(C)C)C(=O)OC4C)c3nc-2c(C(=O)NC2C(=O)NC(C(C)C)C(=O)N3CCCC3C(=O)N(C)CC(=O)N(C)C(C(C)C)C(=O)OC2C)c(N)c1=O (stereo not given) [Actinomycin D], N#Cc1c(NC(=O)c2cccc3ccccc23)sc2c1CCCC2, CN1C/C(=C/c2ccc(B(O)O)cc2)C(=O)/C(=C/c2ccc(B(O)O)cc2)C1, Nc1ccn([C@@H]2O[C@H](CO)[C@@H](O)C2(F)F)c(=O)n1 [gemcitabine], COc1cc2ncn(-c3cc(OCc4ccccc4C(F)(F)F)c(C(N)=O)s3)c2cc1OC

Lowest phenotypically active concentration, 9 µM:
CCN1CCN(C(c2cccnc2)c2cc(Cl)c3cccnc3c2O)CC1 (stereo not given), CCN1CCN(c2cc(-c3ccc(F)cc3)c3c(n2)CCCCCC3)CC1 [blonanserin]

From the supplement of paper PMC7411054
